Test results as given in PubChem BioAssay (Tox21).
Inconclusive results are not listed. Active and inactive are the calls of the source. Unless noted, calls come from the whole dose curve; as a rule, active = well fitted curve in the direction sought with a large enough effect in the repeat runs; inconclusive = weak or mixed curves; inactive = no such curve, though single readings can be large; an effect the other way counts as inactive or inconclusive.

Legend:
[1] = qHTS assay to identify small molecule antagonists of the peroxisome proliferator-activated receptor delta (PPARd) signaling pathway - cell viability counter screen (AID 743213); conditions: PPARd-bla HEK293H viability, CellTiter-Glo luminescence, 17 h; series mostly up to 62 µM; note: nearly all actives have a fitted effect of over 50% in size
Procedure, shortened: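 HEK293H PPARd UAS-bla cells, 5 h pre-incubation, compound + L165041 300 nM final, 17 h 37 C; B/G FRET substrate 2 h RT; then CellTiter-Glo 30 min RT, luminescence.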

[2] = biological target: Bile acid receptor (Homo sapiens) (UniProt Q96RI1); experiment: qHTS assay to identify small molecule antagonists of the farnesoid-X-receptor (FXR) signaling pathway (AID 743217; active = well fitted inhibition curve with a large enough effect in the signal ratio in the repeat runs, not every such curve was filed as active; the % refers to the signal ratio); conditions: HEK293T FXR-UAS-bla, beta-lactamase ratio, CDCA-stimulated, 16 h; series mostly up to 62.6 µM
Procedure, shortened: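 Screen of the Tox21 10K library in quantitative HTS format using FXR-UAS-bla HEK 293T reporter cells. Agonist chenodeoxycholic acid, 50 uM final, added with compounds; 16 h incubation at 37 °C; beta-lactamase FRET fluorescence measured.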

[3] = qHTS assay to identify small molecule agonists of the farnesoid-X-receptor (FXR) signaling pathway - cell viability counter screen (AID 743218); conditions: FXR-bla HEK293T viability, CellTiter-Glo luminescence, 16 h; series mostly up to 62.6 µM; note: nearly all actives have a fitted effect of over 45% in size
Procedure, shortened: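 Viability of FXR-bla HEK 293T cells is measured by ATP-based CellTiter-Glo luminescence following 16 h compound treatment at 37 C and a prior 2 h room-temperature beta-lactamase substrate step.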

[4] = biological target: Bile acid receptor (Homo sapiens) (UniProt Q96RI1); experiment: qHTS assay to identify small molecule agonists of the farnesoid-X-receptor (FXR) signaling pathway (AID 743220; active = well fitted activation curve with a large enough effect in the signal ratio in the repeat runs, not every such curve was filed as active; the % refers to the signal ratio); conditions: HEK293T FXR-UAS-bla, beta-lactamase FRET ratio, 16 h; series mostly up to 62.6 µM
Procedure, shortened: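 FXR-UAS-bla HEK 293T cells carrying a UAS-driven beta-lactamase reporter were plated for 5 h at 37C/5% CO2, then exposed to DMSO-dissolved Tox21 10K compounds for 16 h at 37C. A LiveBLAzer B/G FRET substrate was loaded for 2 h at room temperature before fluorescence reading.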

[5] = qHTS assay to identify small molecule antagonists of the farnesoid-X-receptor (FXR) signaling pathway - cell viability counter screen (AID 743221; active = well fitted cell-killing curve with a large enough effect in the repeat runs, not every such curve was filed as active; note: nearly all actives have a fitted effect of over 50% in size); conditions: FXR-bla HEK293T viability, CellTiter-Glo luminescence, 16 h; series mostly up to 62.6 µM
Procedure, shortened: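 Compound effects on cell number were measured as CellTiter-Glo luminescence in HEK 293T cells expressing FXR-UAS-bla, after 16 h at 37 C with 50 uM CDCA (final).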

[6] = biological target: Vitamin D3 receptor (Homo sapiens) (UniProt P11473); experiment: qHTS assay to identify small molecule agonists of the vitamin D receptor (VDR) signaling pathway (AID 743222; calls by dose curve); conditions: HEK293T VDR-UAS-bla, beta-lactamase FRET ratio, 16 h; series mostly up to 63.5 µM
Procedure, shortened: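 Fluorescence from cleaved LiveBLAzer B/G FRET substrate served as readout. VDR-bla cells had been treated 16 h at 37C with test compounds in DMSO, following a 4 h settling period, and substrate was loaded for 2 h at RT.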

[7] = qHTS assay to identify small molecule agonists of the vitamin D receptor (VDR) signaling pathway - cell viability counter screen (AID 743224); conditions: VDR-bla HEK293T viability, CellTiter-Glo luminescence, 16 h; series mostly up to 62.6 µM; note: nearly all actives have a fitted effect of over 50% in size
Procedure, shortened: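 Compounds were pin-transferred onto VDR-bla cells plated 4 h earlier; following 16 h incubation at 37C, cell viability was quantified by CellTiter-Glo luminescence after 30 min at room temperature.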

[8] = qHTS assay to identify small molecule agonists of the NFkB signaling pathway (AID 1159509; active = well fitted curve in the direction sought with a large enough effect in the signal ratio in the repeat runs, not every such curve was filed as active; the % refers to the signal ratio); conditions: NFkB-bla ME-180 cells, beta-lactamase FRET ratio, 5 h; series mostly up to 61 µM
Procedure, shortened: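 Readout: FRET fluorescence, 405 nm excitation, 460/530 nm emission; beta-lactamase expression disrupts FRET. Cells: ME-180 stably carrying NF-kB-driven bla reporter. Compound exposure 5 hr, 37 C, 5% CO2.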

[9] = qHTS assay to identify small molecule agonists of the NFkB signaling pathway - cell viability counter screen (AID 1159515; calls by dose curve; note: nearly all actives have a fitted effect of over 55% in size); conditions: NFkB-bla ME-180 viability, CellTiter-Glo luminescence, 5 h; series mostly up to 61 µM
Procedure, shortened: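 Parallel cytotoxicity counter screen in ME-180 cells carrying an NFkB-response-element beta-lactamase reporter, 2,000 cells/well. Compound exposure lasted 5 hr at 37 C, 5% CO2. Cell viability was quantified by CellTiter-Glo luminescence.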

[10] = qHTS assay to identify small molecule agonists of the endoplasmic reticulum stress response signaling pathway (AID 1159516; active = well fitted activation curve with a large enough effect in the signal ratio in the repeat runs, not every such curve was filed as active; the % refers to the signal ratio); conditions: ESRE-bla HeLa, ER stress beta-lactamase reporter, 5 h; series mostly up to 61 µM
Procedure, shortened: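 Using a HeLa line with an ESRE-driven beta-lactamase gene, agonist activity was measured by FRET substrate fluorescence (460 and 530 nm emission) after cells were treated with compounds for 5 hr at 37 C and 5% CO2.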

[11] = biological target: Nuclear receptor ROR-gamma (Homo sapiens) (UniProt P51449); experiment: qHTS assay to identify small molecule antagonists of the retinoid-related orphan receptor gamma (ROR-gamma) signaling pathway (AID 1159521;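 note: CHO cells with doxycycline inducible ROR-gamma driving an RORE luciferase reporter; top concentration of the series differs between compounds; nearly all actives have a fitted effect of over 50% in size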); conditions: Tet-on RORgamma CHO cells, RORE-luciferase, 16 h; series mostly up to 92.4 µM
Procedure, shortened: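 Screening format: cell-based luciferase reporter in CHO cells with doxycycline-inducible RORγ. Compound pre-exposure lasts 2 h, doxycycline is 1 uM final, induction runs 16 h at 37 C, and ONE-Glo luminescence is read.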

[12] = qHTS assay to identify small molecule agonists of the AP-1 signaling pathway - cell viability counter screen (AID 1159525; calls by dose curve; note: nearly all actives have a fitted effect of over 55% in size); conditions: ME-180 AP-1-bla cells viability, ATP luminescence, 5 h; series mostly up to 76.8 µM
Procedure, shortened: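 Each titration point was normalised to DMSO and tetra n-octyl ammonium bromide controls. The read was Cell Titer Glo luminescence after 30 min at RT, following 5 h compound exposure of ME-180 AP-1-bla cells at 37 °C.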

[13] = qHTS assay to identify small molecule agonists of the AP-1 signaling pathway (AID 1159526; calls by dose curve); conditions: ME-180 (cervical carcinoma) AP-1-bla reporter, beta-lactamase FRET ratio, 5 h; series mostly up to 76.8 µM
[14] = qHTS assay to identify small molecule agonists of the RXR signaling pathway - cell viability counter screen (AID 1159529); conditions: RXR-alpha-bla HEK293T viability, CellTiter-Glo, 16 h; series mostly up to 76.8 µM; note: nearly all actives have a fitted effect of over 50% in size
Procedure, shortened: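 Viability read-out for the RXR-alpha agonist qHTS: luminescent CellTiter-Glo signal after 30 min at RT. HEK 293T bla reporter cells, 2% charcoal-stripped FBS, 16 hr compound incubation; tetraoctyl ammonium bromide as cytotoxic control.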

[15] = biological target: Peroxisome proliferator-activated receptor delta (Homo sapiens) (UniProt Q03181); experiment: qHTS assay to identify small molecule antagonists of the peroxisome proliferator-activated receptor delta (PPARd) signaling pathway (AID 743215; active = well fitted inhibition curve with a large enough effect in the signal ratio in the repeat runs, not every such curve was filed as active; the % refers to the signal ratio;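 note: cells stimulated with agonist L165041 at 300 nM final during compound exposure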); conditions: HEK293H PPARd-UAS-bla, beta-lactamase FRET ratio, antagonist, 17 h; series mostly up to 62 µM
Procedure, shortened: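 Plated HEK293H PPARd-bla cells rested 5 h at 37 C and 5% CO2. Compound, then agonist L165041 at 300 nM final, was added; 17 h at 37 C followed. Substrate loading, 2 h room temperature, fluorescence measured.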

[16] = qHTS assay to identify small molecule antagonists of the retinoid-related orphan receptor gamma (ROR-gamma) signaling pathway - cell viability counter screen (AID 1159520); conditions: Tet-on RORgamma CHO cells viability, ATP luminescence, 16 h; series mostly up to 92.4 µM; note: nearly all actives have a fitted effect of over 50% in size
Procedure, shortened: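 Tet-on ROR gamma CHO cells (1,000/well) were plated 4 hr, given compounds in DMSO for 2 hr at 37 C, then induced with 1 uM final doxycycline for 16 hr. Viability was read as ATP by CellTiter-Glo luminescence after 30 min.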

[17] = biological target: Vitamin D3 receptor (Homo sapiens) (UniProt P11473); experiment: qHTS assay to identify small molecule antagonists of the vitamin D receptor (VDR) signaling pathway (AID 743223; active = well fitted inhibition curve with a large enough effect in the signal ratio in the repeat runs, not every such curve was filed as active; the % refers to the signal ratio); conditions: VDR-UAS-bla HEK293T, beta-lactamase FRET ratio, 16 h; series mostly up to 61 µM
Procedure, shortened: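 Beta-lactamase activity in VDR-bla cells is measured by FRET substrate fluorescence (2 h, room temperature) after cells spend 16 h at 37C with test compound and 3 nM final 1alpha,25-dihydroxyvitamin D3.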

[18] = qHTS assay to identify small molecule antagonists of the vitamin D receptor (VDR) signaling pathway - cell viability counter screen (AID 743225); conditions: VDR-bla HEK293T viability, CellTiter-Glo luminescence, 16 h; series mostly up to 61 µM; note: nearly all actives have a fitted effect of over 50% in size
Procedure, shortened: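 In this counter screen, VDR-bla HEK 293T cells receive test compound plus 3 nM final calcitriol for 16 h at 37C. Room-temperature steps of 2 h with the beta-lactamase substrate, then 30 min with CellTiter-Glo, precede the luminescence read.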

[19] = biological target: Retinoic acid receptor RXR-alpha (Homo sapiens) (UniProt P19793); experiment: qHTS assay to identify small molecule agonists of the RXR signaling pathway (AID 1159527; calls by dose curve; note: nearly all actives have a fitted effect of over 35% in size); conditions: HEK293T RXRa-UAS-bla, beta-lactamase ratio, 16 h; series mostly up to 35.3 µM
Procedure, shortened: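 Fluorescence ratio readout (460 vs 530 nm) from GeneBLAzer RXR-alpha HEK 293T cells after 16 hr compound treatment; cells seeded 5 hr beforehand in low-serum, charcoal-stripped medium.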

Measured: Potency

Chain of Bile acid receptor (Homo sapiens) (Q96RI1 whole entry, looked up): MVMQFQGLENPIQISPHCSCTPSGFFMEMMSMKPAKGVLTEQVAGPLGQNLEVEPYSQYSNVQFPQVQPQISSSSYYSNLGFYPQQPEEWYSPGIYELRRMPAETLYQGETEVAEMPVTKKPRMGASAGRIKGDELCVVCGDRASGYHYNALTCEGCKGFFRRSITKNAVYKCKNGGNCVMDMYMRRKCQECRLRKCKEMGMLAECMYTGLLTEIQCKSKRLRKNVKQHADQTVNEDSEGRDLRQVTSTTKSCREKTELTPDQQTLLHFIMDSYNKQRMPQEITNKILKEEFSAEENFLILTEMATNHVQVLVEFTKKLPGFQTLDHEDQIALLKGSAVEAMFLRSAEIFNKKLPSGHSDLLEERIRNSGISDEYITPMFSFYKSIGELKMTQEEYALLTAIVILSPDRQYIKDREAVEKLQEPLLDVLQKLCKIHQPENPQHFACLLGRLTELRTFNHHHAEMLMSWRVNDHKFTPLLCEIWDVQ
Chain of Vitamin D3 receptor (Homo sapiens) (P11473 whole entry, looked up): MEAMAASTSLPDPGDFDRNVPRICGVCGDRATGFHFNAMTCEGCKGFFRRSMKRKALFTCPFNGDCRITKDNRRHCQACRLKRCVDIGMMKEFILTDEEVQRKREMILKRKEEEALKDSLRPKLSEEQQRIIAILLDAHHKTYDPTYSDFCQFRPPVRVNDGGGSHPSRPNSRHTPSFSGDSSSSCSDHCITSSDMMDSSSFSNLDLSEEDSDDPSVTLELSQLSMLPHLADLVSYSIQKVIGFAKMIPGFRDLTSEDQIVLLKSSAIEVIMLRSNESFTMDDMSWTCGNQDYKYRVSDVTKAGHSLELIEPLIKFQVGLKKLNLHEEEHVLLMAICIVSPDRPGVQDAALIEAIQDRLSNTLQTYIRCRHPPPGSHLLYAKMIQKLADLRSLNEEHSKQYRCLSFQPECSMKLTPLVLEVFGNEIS
Chain of Peroxisome proliferator-activated receptor delta (Homo sapiens) (Q03181 whole entry, looked up): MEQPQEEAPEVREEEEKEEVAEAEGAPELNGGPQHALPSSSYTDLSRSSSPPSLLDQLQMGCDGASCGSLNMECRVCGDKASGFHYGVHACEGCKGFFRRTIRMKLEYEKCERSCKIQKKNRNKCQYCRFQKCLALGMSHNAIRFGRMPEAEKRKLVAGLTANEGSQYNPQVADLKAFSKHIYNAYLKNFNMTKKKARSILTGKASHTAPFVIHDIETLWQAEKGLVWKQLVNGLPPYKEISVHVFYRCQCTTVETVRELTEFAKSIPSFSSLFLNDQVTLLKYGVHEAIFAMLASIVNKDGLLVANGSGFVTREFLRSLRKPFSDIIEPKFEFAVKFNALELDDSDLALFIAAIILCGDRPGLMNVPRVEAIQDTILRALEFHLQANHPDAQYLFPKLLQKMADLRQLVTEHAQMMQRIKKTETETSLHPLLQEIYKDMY
Chain of Retinoic acid receptor RXR-alpha (Homo sapiens) (P19793 whole entry, looked up): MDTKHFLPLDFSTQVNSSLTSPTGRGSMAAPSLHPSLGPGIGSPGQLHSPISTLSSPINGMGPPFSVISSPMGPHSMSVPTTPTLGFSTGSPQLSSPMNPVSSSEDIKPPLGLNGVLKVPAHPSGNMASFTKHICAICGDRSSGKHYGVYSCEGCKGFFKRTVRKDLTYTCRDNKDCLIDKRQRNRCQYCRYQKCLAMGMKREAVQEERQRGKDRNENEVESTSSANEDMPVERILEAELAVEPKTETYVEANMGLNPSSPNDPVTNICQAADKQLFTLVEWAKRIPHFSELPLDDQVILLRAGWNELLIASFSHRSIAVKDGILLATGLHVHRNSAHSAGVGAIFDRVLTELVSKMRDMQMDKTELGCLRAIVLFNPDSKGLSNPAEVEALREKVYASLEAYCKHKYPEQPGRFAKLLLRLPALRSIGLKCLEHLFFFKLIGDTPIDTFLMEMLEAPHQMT

CC(=O)Nc1ccccc1O
not listed: [15] | [16] | [17] | [18] | [19]
inactive: all other assays above

CC1(C)CC(=O)CC(C)(C)N1
not listed: [1] | [2] | [4] | [7] | [12] | [17] | [18] | [19]
inactive: all other assays above

C=C[Si](OCC)(OCC)OCC
not listed: [2] | [4] | [12] | [15] | [18] | [19]
inactive: all other assays above

CC(=O)c1cccnc1
not listed: [2] | [4] | [6] | [17] | [19]
inactive: all other assays above

O=[N+]([O-])c1ccc(Cl)cc1Cl
not listed: [2] | [4] | [6] | [14] | [16] | [17] | [19]
inactive: all other assays above

Cc1c(Cl)cccc1[N+](=O)[O-]
not listed: [1] | [6] | [17] | [19]
inactive: all other assays above

O=[N+]([O-])c1cccc(I)c1
not listed: [1] | [2] | [4] | [17] | [19]
inactive: all other assays above

C1CCN(CN2CCCCC2)CC1
not listed: [2] | [4] | [5] | [6] | [7] | [14] | [17] | [19]
inactive: all other assays above

CC(C)(C)c1ccc(CCC=O)cc1
not listed: [3] | [6] | [7] | [17] | [19]
inactive: all other assays above

FC(F)(Cl)C(F)(Cl)Cl
not listed: [2] | [3] | [4] | [14] | [15] | [17] | [18] | [19]
inactive: all other assays above

C1=COCCC1
not listed: [12] | [14] | [19]
inactive: all other assays above

Cc1cc(N)n(-c2ccccc2)n1
not listed: [2] | [4] | [19]
inactive: all other assays above

O=c1c2ccccc2oc2ccccc12
not listed: [1] | [2] | [3] | [4] | [5] | [15] | [17] | [19]
inactive: all other assays above

CCCCCCCCCC(C)C=O (configuration not stated)
not listed: [15] | [18] | [19]
inactive: all other assays above

Oc1ccc(CCNCCCCCCNCCc2ccccc2)cc1O
not listed: [6] | [7] | [14] | [19]
inactive: all other assays above

CO[C@@H]1[C@@H](O[C@@H]2O[C@H](C)[C@@H](O[C@H]3C[C@@](C)(O)[C@@H](O)[C@H](C)O3)[C@H](N(C)C)[C@H]2O)[C@@H](CC=O)C[C@@H](C)[C@@H](O[C@@H]2CC[C@H](N(C)C)[C@@H](C)O2)/C=C/C=C/C[C@@H](C)OC(=O)C[C@H]1OC(C)=O
inactive: [6] | [7] | [18] | [8] | [9] | [10] | [16] | [11] | [12] | [13]

Cc1c(-c2cccnc2)c2ccccc2n1CCCCC(=O)O
not listed: [7] | [14] | [17] | [19]
inactive: all other assays above

CCc1cnc(C(=O)O)c(C(=O)O)c1
not listed: [2] | [4] | [5] | [15] | [17] | [19]
inactive: all other assays above

C[C@H](N)C(=O)N[C@@H](C)C(=O)NC1[C@H]2CN(c3nc4c(cc3F)c(=O)c(C(=O)O)cn4-c3ccc(F)cc3F)C[C@@H]12 (some centres not stated)
not listed: [1] | [2] | [4] | [6] | [15] | [17] | [19]
inactive: all other assays above

CCC(C)C1N=C(C)C(C)S1 (configuration not stated)
not listed: [2] | [4] | [6] | [17] | [19]
inactive: all other assays above

CC(Cc1ccccc1)(NC(=O)CN)c1ccccc1 (configuration not stated)
not listed: [1] | [2] | [13]
inactive: all other assays above

CCCCCCCCCCCCSCCOCCO
not listed: [1] | [6] | [15] | [17] | [19]
inactive: all other assays above
